# Reference: PMC7862700, “An all-to-all approach to the identification of sequence-specific readers for epigenetic DNA modifications on cytosine”
# Experiments:
# Assay in all cases: DAPPL (digital affinity profiling via proximity ligation, sequencing); 10 mM Tris-HCl pH 7.5, 50 mM NaCl, 1 mM DTT, 4% glycerol, room temperature, 30 min; GST-TFs on glutathione beads, 16-mer random dsDNA library, 0.1% formaldehyde crosslink after washing; high values mean tight binding
# FLI1 = target: T1, FLI1 (Homo sapiens, UniProt Q01543 1-452); conditions: protein: recombinant; tags: N-terminal GST; dsDNA, one strand shown
# T1 sequence: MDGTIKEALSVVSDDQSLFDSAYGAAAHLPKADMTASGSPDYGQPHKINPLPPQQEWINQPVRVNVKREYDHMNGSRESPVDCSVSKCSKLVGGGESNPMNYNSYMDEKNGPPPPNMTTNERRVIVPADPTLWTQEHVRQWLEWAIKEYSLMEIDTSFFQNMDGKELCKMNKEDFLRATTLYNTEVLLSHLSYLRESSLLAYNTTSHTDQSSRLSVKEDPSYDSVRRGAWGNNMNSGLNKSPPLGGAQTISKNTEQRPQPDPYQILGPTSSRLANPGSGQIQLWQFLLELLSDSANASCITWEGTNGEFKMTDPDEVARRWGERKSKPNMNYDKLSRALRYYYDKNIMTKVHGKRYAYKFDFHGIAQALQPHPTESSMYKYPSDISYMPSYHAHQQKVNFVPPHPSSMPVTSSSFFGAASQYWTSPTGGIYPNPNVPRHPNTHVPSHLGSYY
# Outline: (§1)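 Human transcription factors carrying a GST fusion were produced in yeast, bound to glutathione beads, tagged with DNA barcodes and pooled together with a tag-only sample. Each pool was held with 200 nmole of a random double-stranded 16-mer DNA library in Tris/NaCl/DTT/glycerol buffer for 30 min at room temperature, then washed, crosslinked in 0.1% formaldehyde, proximity-ligated with BsaI/T4 ligase (1 h, 37 °C), PCR-amplified and sequenced on an Illumina NextSeq500. Binding signal is the read frequency of each hexamer for a given factor divided by its frequency in the tag-only sample.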
# ELK1 = target: T2, ELK1 (Homo sapiens, UniProt P19419 1-428); conditions: protein: recombinant; tags: N-terminal GST; dsDNA, one strand shown
# T2 sequence: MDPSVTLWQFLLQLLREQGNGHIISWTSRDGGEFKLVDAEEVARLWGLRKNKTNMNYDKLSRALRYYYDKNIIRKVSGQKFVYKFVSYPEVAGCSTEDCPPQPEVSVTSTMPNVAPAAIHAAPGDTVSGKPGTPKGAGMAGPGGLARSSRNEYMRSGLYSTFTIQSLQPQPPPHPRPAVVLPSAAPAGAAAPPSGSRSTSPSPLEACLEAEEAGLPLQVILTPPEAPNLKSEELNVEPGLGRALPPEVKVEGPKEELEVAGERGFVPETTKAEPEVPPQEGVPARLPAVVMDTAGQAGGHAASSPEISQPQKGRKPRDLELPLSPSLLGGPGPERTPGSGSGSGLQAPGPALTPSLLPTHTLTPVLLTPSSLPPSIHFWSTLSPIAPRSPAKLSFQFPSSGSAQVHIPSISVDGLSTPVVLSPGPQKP
# Outline: as §1
# GABPA = target: T3, GABPA (Homo sapiens, UniProt Q06546 1-454); conditions: protein: recombinant; tags: N-terminal GST; dsDNA, one strand shown
# T3 sequence: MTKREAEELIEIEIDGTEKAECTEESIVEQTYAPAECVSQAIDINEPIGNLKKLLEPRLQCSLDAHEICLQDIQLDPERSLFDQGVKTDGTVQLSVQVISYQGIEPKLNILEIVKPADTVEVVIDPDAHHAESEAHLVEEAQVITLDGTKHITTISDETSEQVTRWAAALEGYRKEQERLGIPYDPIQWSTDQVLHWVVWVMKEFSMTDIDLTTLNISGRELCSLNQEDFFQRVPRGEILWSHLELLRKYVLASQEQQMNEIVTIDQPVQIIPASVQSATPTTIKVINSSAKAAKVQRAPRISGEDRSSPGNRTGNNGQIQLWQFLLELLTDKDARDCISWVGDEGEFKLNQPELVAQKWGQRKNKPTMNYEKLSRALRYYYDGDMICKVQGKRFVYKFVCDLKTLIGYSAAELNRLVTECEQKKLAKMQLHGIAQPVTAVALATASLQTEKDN
# Outline: as §1
# ERG = target: T4, ERG (Homo sapiens, UniProt P11308 1-479); conditions: protein: recombinant; tags: N-terminal GST; dsDNA, one strand shown
# T4 sequence: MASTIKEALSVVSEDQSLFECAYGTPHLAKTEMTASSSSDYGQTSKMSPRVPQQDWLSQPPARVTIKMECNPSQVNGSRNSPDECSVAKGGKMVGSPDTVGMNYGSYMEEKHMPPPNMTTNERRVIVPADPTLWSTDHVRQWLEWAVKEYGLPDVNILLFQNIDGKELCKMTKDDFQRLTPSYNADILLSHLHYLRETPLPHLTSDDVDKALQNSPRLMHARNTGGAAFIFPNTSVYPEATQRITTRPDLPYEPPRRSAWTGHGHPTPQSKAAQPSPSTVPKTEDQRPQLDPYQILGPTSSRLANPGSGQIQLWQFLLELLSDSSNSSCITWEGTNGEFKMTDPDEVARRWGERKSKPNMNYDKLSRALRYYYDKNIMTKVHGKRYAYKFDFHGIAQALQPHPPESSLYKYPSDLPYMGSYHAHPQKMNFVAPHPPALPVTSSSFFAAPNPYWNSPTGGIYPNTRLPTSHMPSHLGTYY
# Outline: as §1
# ELF1 = ELF1 (Homo sapiens, UniProt P32519 1-619); conditions: protein: recombinant; tags: N-terminal GST; dsDNA, one strand shown
# Chain of ELF1 (P32519 whole entry): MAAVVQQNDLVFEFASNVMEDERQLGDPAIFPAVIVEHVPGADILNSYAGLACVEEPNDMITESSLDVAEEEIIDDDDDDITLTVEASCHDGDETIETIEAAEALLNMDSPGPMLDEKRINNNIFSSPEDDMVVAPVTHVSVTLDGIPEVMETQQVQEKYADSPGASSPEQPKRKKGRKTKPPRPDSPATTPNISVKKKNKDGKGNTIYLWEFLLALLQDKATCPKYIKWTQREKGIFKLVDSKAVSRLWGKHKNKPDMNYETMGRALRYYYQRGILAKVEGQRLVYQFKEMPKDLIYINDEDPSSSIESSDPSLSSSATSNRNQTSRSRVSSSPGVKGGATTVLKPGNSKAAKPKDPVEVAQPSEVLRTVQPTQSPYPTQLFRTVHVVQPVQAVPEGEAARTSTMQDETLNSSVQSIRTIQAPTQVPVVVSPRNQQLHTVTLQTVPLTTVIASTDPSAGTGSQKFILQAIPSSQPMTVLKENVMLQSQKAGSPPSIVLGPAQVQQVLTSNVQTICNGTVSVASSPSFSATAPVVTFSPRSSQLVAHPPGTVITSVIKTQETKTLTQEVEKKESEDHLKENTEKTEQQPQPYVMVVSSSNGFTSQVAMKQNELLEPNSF
# Outline: as §1
# EHF = target: T5, EHF (Homo sapiens, UniProt Q9NZC4 1-300); conditions: protein: recombinant; tags: N-terminal GST; dsDNA, one strand shown
# T5 sequence: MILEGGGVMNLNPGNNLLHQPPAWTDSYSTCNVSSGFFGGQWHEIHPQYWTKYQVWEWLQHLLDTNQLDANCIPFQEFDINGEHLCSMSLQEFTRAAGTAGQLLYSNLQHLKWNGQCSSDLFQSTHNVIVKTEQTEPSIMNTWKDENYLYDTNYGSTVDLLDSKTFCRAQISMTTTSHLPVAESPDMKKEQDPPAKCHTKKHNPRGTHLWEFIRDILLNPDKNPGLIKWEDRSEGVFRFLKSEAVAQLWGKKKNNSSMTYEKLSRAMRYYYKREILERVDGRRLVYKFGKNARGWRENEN
# Outline: as §1
# SPI1 = SPI1 (Homo sapiens, UniProt P17947 1-270); conditions: protein: recombinant; tags: N-terminal GST; dsDNA, one strand shown
# Outline: as §1
# SPIB = SPIB (Homo sapiens, UniProt Q01892 1-262); conditions: protein: recombinant; tags: N-terminal GST; dsDNA, one strand shown
# Chain of SPIB (Q01892 whole entry): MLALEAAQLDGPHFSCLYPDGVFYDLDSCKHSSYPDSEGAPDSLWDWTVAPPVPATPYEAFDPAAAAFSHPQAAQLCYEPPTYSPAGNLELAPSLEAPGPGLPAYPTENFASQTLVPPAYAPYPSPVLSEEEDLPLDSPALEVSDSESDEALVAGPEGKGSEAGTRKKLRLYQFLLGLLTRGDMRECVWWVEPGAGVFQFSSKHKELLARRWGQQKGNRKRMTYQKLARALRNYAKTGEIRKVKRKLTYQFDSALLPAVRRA
# Outline: as §1
# ELK3 = target: T6, ELK3 (Homo sapiens, UniProt P41970 1-407); conditions: protein: recombinant; tags: N-terminal GST; dsDNA, one strand shown
# T6 sequence: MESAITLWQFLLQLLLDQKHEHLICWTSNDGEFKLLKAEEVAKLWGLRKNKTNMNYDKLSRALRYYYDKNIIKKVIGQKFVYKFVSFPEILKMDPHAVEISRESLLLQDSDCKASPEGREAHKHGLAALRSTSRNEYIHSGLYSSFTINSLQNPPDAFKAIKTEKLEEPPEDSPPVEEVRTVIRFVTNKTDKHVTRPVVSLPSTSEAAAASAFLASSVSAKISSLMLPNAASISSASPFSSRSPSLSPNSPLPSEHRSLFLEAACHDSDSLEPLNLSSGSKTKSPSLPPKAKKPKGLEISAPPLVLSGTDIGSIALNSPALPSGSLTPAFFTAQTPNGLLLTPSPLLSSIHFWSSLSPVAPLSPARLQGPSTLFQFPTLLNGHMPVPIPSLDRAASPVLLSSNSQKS
# Outline: as §1
# FEV = target: T7, FEV (Homo sapiens, UniProt Q99581 1-238); conditions: protein: recombinant; tags: N-terminal GST; dsDNA, one strand shown
# T7 sequence: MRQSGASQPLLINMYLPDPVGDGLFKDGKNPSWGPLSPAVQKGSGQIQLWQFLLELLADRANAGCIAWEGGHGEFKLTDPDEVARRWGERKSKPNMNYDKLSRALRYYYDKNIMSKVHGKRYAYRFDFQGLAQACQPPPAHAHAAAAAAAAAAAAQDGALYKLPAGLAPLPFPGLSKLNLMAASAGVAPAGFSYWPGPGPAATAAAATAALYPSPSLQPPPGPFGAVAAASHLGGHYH
# Outline: as §1
# ETV5 = ETV5 (Homo sapiens, UniProt P41161 1-510); conditions: protein: recombinant; tags: N-terminal GST; dsDNA, one strand shown
# Chain of ETV5 (P41161 whole entry): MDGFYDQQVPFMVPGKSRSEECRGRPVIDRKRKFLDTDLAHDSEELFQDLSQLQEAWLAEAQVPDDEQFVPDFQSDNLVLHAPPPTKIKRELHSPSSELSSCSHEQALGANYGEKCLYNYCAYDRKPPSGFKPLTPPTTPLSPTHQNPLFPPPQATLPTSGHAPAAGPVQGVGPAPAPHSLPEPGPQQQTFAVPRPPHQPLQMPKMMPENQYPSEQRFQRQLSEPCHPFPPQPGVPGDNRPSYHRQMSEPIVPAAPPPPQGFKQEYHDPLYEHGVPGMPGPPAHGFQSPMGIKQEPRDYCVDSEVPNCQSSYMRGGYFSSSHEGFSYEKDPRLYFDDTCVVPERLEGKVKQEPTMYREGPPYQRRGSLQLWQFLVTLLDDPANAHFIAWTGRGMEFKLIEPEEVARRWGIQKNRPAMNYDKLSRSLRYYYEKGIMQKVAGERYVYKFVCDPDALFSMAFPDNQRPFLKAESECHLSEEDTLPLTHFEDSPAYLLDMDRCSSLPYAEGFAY
# Outline: as §1
# HSF1 = HSF1 (Homo sapiens, UniProt Q00613 1-529); conditions: protein: recombinant; tags: N-terminal GST; chain copies: 3; dsDNA, one strand shown
# Chain of HSF1 (Q00613 whole entry): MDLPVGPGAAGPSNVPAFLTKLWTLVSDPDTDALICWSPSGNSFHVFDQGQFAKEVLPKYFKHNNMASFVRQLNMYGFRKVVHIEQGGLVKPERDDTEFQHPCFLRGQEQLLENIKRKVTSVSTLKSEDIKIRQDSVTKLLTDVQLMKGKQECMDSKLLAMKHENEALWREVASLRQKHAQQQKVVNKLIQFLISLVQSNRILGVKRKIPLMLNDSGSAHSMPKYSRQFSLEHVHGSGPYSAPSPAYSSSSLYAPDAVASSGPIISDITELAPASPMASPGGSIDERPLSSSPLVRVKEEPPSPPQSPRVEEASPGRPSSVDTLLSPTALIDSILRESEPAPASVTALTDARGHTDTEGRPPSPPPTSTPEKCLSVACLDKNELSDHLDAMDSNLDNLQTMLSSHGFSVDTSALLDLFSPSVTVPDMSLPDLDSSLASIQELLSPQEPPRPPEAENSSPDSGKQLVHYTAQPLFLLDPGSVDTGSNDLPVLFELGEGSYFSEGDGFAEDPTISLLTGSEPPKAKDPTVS
# Outline: as §1
# SPIC = target: T8, SPIC (Homo sapiens, UniProt Q8N5J4 1-248); conditions: protein: recombinant; tags: N-terminal GST; dsDNA, one strand shown
# T8 sequence: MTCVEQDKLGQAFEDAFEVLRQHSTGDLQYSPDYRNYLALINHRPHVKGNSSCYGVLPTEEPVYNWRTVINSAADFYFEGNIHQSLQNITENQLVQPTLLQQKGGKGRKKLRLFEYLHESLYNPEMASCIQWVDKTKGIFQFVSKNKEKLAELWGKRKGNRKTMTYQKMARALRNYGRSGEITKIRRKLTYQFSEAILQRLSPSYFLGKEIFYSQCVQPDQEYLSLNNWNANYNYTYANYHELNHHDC
# Outline: as §1
# ELF4 = ELF4 (Homo sapiens, UniProt Q99607 1-663); conditions: protein: recombinant; tags: N-terminal GST; dsDNA, one strand shown
# Chain of ELF4 (Q99607 whole entry): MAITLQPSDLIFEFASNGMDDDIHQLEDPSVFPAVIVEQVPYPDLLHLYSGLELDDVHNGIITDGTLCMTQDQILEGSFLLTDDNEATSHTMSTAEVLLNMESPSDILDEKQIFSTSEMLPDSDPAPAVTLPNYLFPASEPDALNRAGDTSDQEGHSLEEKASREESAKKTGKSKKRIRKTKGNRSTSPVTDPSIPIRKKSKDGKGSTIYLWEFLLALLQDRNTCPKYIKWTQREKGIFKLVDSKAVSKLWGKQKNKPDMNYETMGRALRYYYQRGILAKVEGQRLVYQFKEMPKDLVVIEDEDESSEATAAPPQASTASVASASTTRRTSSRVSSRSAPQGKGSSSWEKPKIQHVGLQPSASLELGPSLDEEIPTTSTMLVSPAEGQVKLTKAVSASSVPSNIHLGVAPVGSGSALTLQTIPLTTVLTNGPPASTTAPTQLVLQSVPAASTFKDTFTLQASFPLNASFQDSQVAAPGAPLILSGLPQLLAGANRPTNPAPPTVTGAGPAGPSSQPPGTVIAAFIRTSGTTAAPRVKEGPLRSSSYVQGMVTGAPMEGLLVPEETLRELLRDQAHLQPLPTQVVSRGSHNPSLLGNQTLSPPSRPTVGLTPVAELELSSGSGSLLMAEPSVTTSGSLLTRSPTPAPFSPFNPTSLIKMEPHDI
# Outline: as §1
# ELK4 = target: T9, ELK4 (Homo sapiens, UniProt P28324-2 1-405); conditions: protein: recombinant; tags: N-terminal GST; dsDNA, one strand shown
# T9 sequence: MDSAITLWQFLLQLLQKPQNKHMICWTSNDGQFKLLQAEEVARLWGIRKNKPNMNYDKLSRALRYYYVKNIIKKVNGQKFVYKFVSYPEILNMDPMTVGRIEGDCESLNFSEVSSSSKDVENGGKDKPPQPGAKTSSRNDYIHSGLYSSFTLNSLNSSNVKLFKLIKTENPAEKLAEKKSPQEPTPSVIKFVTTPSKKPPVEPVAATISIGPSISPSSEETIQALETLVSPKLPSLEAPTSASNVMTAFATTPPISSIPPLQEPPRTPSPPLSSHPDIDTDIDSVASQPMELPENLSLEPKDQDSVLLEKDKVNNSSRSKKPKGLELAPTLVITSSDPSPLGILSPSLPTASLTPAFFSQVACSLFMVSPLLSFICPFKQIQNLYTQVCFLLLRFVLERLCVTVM
# Outline: as §1
# ETV2 = target: T10, ETV2 (Homo sapiens, UniProt O00321 1-342); conditions: protein: recombinant; tags: N-terminal GST; dsDNA, one strand shown
# T10 sequence: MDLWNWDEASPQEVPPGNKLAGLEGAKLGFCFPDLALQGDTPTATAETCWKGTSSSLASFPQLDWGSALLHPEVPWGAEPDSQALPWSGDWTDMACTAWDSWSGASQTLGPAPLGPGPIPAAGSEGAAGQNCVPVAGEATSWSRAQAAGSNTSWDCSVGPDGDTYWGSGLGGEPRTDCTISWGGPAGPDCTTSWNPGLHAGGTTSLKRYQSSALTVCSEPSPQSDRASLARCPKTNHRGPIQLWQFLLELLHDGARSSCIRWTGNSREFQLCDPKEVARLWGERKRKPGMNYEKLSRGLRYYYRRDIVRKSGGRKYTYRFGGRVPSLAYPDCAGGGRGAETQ
# Outline: as §1
# ELF3 = target: T11, ELF3 (Homo sapiens, UniProt P78545 1-371); conditions: protein: recombinant; tags: N-terminal GST; dsDNA, one strand shown
# T11 sequence: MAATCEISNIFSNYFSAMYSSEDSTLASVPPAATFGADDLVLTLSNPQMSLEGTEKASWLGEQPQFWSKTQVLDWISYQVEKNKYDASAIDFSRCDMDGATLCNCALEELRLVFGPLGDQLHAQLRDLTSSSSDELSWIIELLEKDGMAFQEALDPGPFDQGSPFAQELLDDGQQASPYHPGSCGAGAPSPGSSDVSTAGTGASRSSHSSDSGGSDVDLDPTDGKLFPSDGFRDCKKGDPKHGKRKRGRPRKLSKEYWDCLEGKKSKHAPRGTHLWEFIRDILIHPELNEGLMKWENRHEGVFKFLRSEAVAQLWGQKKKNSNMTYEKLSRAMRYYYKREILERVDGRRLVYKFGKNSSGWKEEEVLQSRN
# Outline: as §1
# ETV1 = ETV1 (Homo sapiens, UniProt P50549 1-477); conditions: protein: recombinant; tags: N-terminal GST; dsDNA, one strand shown
# Chain of ETV1 (P50549 whole entry): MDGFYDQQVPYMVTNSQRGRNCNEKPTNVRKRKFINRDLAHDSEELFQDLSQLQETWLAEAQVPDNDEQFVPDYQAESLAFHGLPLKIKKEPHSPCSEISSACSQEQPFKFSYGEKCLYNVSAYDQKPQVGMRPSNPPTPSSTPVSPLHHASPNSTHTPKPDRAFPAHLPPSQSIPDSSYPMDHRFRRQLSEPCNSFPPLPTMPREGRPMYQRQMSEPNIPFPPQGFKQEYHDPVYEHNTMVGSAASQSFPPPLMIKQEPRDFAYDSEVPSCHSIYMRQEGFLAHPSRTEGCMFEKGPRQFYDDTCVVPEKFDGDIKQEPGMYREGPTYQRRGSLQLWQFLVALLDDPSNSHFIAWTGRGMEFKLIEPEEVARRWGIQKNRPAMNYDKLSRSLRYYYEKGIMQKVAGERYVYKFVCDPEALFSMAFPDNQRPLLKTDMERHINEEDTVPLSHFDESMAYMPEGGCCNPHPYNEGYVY
# Outline: as §1
sequence,measurement,setting,value
AACGAC,binding signal,FLI1,"1.14 fold enrichment (6-mer frequency, TF over GST control)"
same,binding signal,ELK1,"1.19 fold enrichment (6-mer frequency, TF over GST control)"
same,binding signal,GABPA,"1.18 fold enrichment (6-mer frequency, TF over GST control)"
same,binding signal,ERG,"1.14 fold enrichment (6-mer frequency, TF over GST control)"
same,binding signal,ELF1,"1.09 fold enrichment (6-mer frequency, TF over GST control)"
same,binding signal,EHF,"1.1 fold enrichment (6-mer frequency, TF over GST control)"
same,binding signal,SPI1,"1.12 fold enrichment (6-mer frequency, TF over GST control)"
same,binding signal,SPIB,"1.04 fold enrichment (6-mer frequency, TF over GST control)"
same,binding signal,ELK3,"1.06 fold enrichment (6-mer frequency, TF over GST control)"
same,binding signal,FEV,"1.16 fold enrichment (6-mer frequency, TF over GST control)"
same,binding signal,ETV5,"1.14 fold enrichment (6-mer frequency, TF over GST control)"
same,binding signal,HSF1,"1.01 fold enrichment (6-mer frequency, TF over GST control)"
same,binding signal,SPIC,"1.04 fold enrichment (6-mer frequency, TF over GST control)"
same,binding signal,ELF4,"1.18 fold enrichment (6-mer frequency, TF over GST control)"
same,binding signal,ELK4,"1.03 fold enrichment (6-mer frequency, TF over GST control)"
same,binding signal,ETV2,"1.04 fold enrichment (6-mer frequency, TF over GST control)"
same,binding signal,ELF3,"1.02 fold enrichment (6-mer frequency, TF over GST control)"
same,binding signal,ETV1,"1.15 fold enrichment (6-mer frequency, TF over GST control)"
